Screens (PubChem)
G9a block – G9a (human) methyltransferase inhibition. Q96KQ7. Potency, µM (highest dose often 102 µM), inactives show at the top dose activity, negative = inhibition, actives largely listed as inhibitors. AID 504332. hit rate 8.8% among 350,000. G9a H3K9 monomethylation, AlphaScreen, 2 h; further: potency means the concentration at half of the fitted maximal effect; on the % scale 0 is the no-effect control and ±100 the full control effect; nearly all actives have a fitted effect of over 75% in size
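Chemiluminescent proximity detection of H3K9 monomethylation, read after 10 min bead incubation in the dark. Reaction: 20 nM G9a, 500 nM biotin-H3K9 peptide, 20 uM SAM cofactor, 2 h, room temperature, following 15 min enzyme-compound preincubation.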
JMJD2A Tudor – JMJD2A Tudor domain (human) inhibition. Potency, µM (doses to about 114 µM), without a hit: top-dose activity change, negative = inhibition, most hits filed as inhibitors. AlphaScreen JMJD2A-Tudor / H3K4me3 peptide binding. hit rate 4.4% among 390,000; further: potency means the concentration at half of the fitted maximal effect; on the % scale 0 is the no-effect control and ±100 the full control effect; nearly all actives have a fitted effect of over 50% in size
HP1b binding inh – inhibitors of HP1-beta chromodomain binding to methylated histone tails | AlphaScreen HP1-beta / biotin-H3K9me3 peptide binding | Potency, µM (series often up to 114 µM), for inactives: top-dose activity change, negative = inhibition, hits mostly inhibitors | hit rate 0.56% among 390,000; further: potency means the concentration at half of the fitted maximal effect; nearly all actives have a fitted effect of over 70% in size
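Compound inhibition of the preformed complex between 50 nM HP1-beta and 50 nM biotinylated H3K9me3 peptide was read by AlphaScreen. Buffer was PBS pH 7.4 with 0.01% Tween-20. Incubations ran 30 min at room temperature, with 10 ug/mL donor/acceptor beads.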
Six1-Eya2 blk – inhibitors of human Six1/Eya2 interaction | activity change, % (concentration not given with the values) | AID 651725 | AlphaScreen GST-Six1/His-Eya2 binding, biochemical; hits give low values | hit rate 0.56% among 360,000; in the data active means activity change below about -65%; inconclusive means mostly about -30% to -63%; further: on the % scale 0 is the no-effect control and ±100 the full control effect
Target sequence (O00167 whole entry, looked up): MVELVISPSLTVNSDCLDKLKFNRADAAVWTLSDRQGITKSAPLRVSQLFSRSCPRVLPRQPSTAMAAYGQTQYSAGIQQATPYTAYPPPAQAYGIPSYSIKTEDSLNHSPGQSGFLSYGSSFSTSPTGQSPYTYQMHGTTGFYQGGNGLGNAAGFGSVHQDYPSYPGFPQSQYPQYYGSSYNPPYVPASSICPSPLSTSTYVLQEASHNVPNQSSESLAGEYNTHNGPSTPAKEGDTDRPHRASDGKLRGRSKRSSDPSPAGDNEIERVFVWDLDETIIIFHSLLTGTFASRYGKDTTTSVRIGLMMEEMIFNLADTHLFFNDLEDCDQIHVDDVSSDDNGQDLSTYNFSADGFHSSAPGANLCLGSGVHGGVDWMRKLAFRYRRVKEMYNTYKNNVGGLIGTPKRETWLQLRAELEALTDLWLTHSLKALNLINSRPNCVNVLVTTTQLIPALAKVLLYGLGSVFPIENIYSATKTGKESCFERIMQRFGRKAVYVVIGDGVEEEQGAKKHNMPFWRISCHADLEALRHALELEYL
Target sequence (Q15475 whole entry, looked up): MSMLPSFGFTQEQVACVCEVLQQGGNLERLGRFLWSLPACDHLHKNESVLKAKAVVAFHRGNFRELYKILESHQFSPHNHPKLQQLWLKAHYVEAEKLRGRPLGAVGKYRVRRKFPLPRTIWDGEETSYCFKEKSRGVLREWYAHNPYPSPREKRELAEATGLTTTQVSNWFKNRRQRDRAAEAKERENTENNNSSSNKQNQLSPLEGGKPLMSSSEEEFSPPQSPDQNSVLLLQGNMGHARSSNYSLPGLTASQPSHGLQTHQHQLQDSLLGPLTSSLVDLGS
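AlphaScreen luminescence read after one hour at 37 °C in darkness. Pin-transferred compounds met GST-Six1 and His-Eya2 protein (5X stock 250 nM/500 nM) plus glutathione donor and Ni-chelate acceptor beads (5X, 50 ug/mL).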
CtBP-E1A blk – inhibitors of CtBP/E1A interaction; activity change, % (concentration not given with the values); hit rate 0.49% among 340,000; AlphaScreen GST-E1A/His-CtBP binding, 1536-well; hits give low values; in the data active means activity change below about -65%; inconclusive means mostly about -30% to -63%; further: on the % scale 0 is the no-effect control and ±100 the full control effect
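GST-E1A and His-tagged CtBP (125 nM each as 5X stock) were preincubated with pin-transferred compound for 2 h at 37 °C in the dark, then glutathione donor and nickel acceptor beads were added for 1 h before AlphaScreen reading.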
BAZ2B inh – blocks human BAZ2B; Q9UIF8; AlphaScreen BAZ2B-H3K14Ac peptide displacement; Potency, µM (highest dose often 114 µM), for inactives: at the highest dose activity change, negative = inhibition, actives largely listed as inhibitors; hit rate 4.4% among 360,000; AID 504333; further: potency means the concentration at half of the fitted maximal effect; on the % scale 0 is the no-effect control and ±100 the full control effect; nearly all actives have a fitted effect of over 60% in size
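AlphaScreen luminescence quantifies BAZ2B engagement of H3K14Ac peptide; the protein and biotinylated peptide are both at 50 nM final, buffer PBS pH 7.4 with 0.01% Tween-20, all steps at room temperature.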
The depositor's hits bear a star; ? = inconclusive; / = not tested or not shown; [ ] = dose if it differs, or a comment. Compounds with a hit are over-represented: about 10% of the library has one in this group of screens. Unless noted, the call rests on the fitted dose curve; in most records, active means well fitted inhibition curve with a large enough effect; inconclusive means small, poorly fitted or top-dose-only effect; inactive means no such curve, though single readings can be large or run the other way.

SMILES | G9a block | JMJD2A Tudor | HP1b binding inh | Six1-Eya2 blk | CtBP-E1A blk | BAZ2B inh
Cc1nn(CCC(=O)NNC(=S)Nc2ccc([N+](=O)[O-])cc2)c(C)c1[N+](=O)[O-] | 8.9µM* | -33% | -2% | -1 | / | -26%
CCS(=O)(=O)NCCc1csc2nc(-c3ccc(OC)cc3)nn12 | 3%[59 µM] | 5% | 37% | / | / | 3%
CCCCCCCCC(=O)N/N=C(\C)c1cccnc1 | 10µM* | 89µM* | 63% | 6 | 7 | -30%
CSc1nn(Cc2ccc(F)cc2)c(N(C(C)=O)C(C)=O)c1S(=O)(=O)c1ccccc1 | -27%[59 µM] | -10% | 26% | / | / | 2%
O=C(NCCc1ccccc1)c1cc(S(=O)(=O)N2CCCCC2)c[nH]1 | -10%[59 µM] | -18% | 28% | / | / | ?
Cc1nn(Cc2ccc(Cl)c(Cl)c2)c(C)c1NC(=O)c1cc(-c2ccco2)on1 | 16µM* | -15% | 31% | -3 | -2 | -24%
COC(=O)[C@]12CCCCC=C1N(Cc1ccc(Cl)cc1Cl)C(=O)[C@H](CC(=O)N1CCC(c3ccccc3)CC1)C2 | / | / | / | -3 | ? | /
CC1(C)CC(=O)c2sc(NS(=O)(=O)c3cc(Cl)ccc3Cl)nc2C1 | ? | -10% | 9% | 1 | -2 | -3%
Cc1ccc(NC(=O)C(NCc2ccccn2)c2ccccc2)cc1 (stereo not drawn) | 66%[59 µM] | -19% | 23% | -18 | -20 | -18%
CCCCN(Cc1nc2ccccc2c(=O)[nH]1)C(=O)CN1C(=O)NC2(CCCCC2)C1=O | -4%[2.33 µM] | -15% | 24% | 1 | / | -2%
COc1ccc(C)cc1NCc1cccc(OC)c1OC | 7.9µM* | 6.3µM* | ? | ? | -23 | 45µM*
N#Cc1cccc(NC(=O)CSc2nnc(-c3n[nH]c4ccccc34)o2)c1 | / | -14% | 33% | -26 | -87* | -6%
COc1cc(OC)c(-n2cc(-c3ccc(OC)c(OC)c3)[nH]c2=S)cc1Cl | 32µM* | ? | -7% | -10 | -14 | -24%
CCOC(=O)C(N)CSC1CC(=O)N(c2ccc(C(=O)OC)cc2)C1=O (stereo not drawn) | 8.9µM* | ? | -16% | -15 | -6 | -3%
Cn1cccc1/C=N/n1c(-c2ccco2)n[nH]c1=S | / | 20µM* | 17% | 2 | 10 | ?
CC1=CC2=NC(=O)/C(=C\c3ccc(-c4cccc(Cl)c4)o3)C(=N)N2O1 | 1%[59 µM] | -1% | 22% | -24 | -2 | 3%
CCOC(=O)CC(=O)CSc1ccc2nnc(-c3cccc(F)c3)n2n1 | -30% | -1% | 12% | -27 | ? | -3%
C=C(C)CCC(C)N1CCC(n2nccc2NC(=O)CCCc2ccccc2)CC1 (stereo not drawn) | 79µM* | -13% | 14% | -8 | -16 | -15%
O=[N+]([O-])c1ccc(N2CCCC2)c([N+](=O)[O-])c1 | / | / | / | -17 | 10 | /
CCOC(=O)c1c(C)oc2nc(C)nc(NCCc3ccc(SC)cc3)c12 | -19%[59 µM] | -7% | 44% | / | / | 4%[57.1 µM]
Cc1snc(S(=O)(=O)/C(C#N)=N/Nc2cccc(C(F)(F)F)c2)c1C#N | 14µM* | 50µM* | -31% | -17 | -16 | ?
O=c1[nH]nc(CNc2cccc(C(F)(F)F)c2)c2ccccc12 | 6% | 6% | 25% | 0 | / | -4%
CCc1nnc(NS(=O)(=O)c2ccc(NCc3cc(Br)ccc3O)cc2)s1 | / | -21% | 13% | -18 | -30 | -23%
Cc1nc(C/C(=N\N)c2ccc(O)cc2O)cs1 | 32µM* | -17% | 8% | 0 | 0 | -22%
COC(=O)c1nnn(CC(=O)Nc2ccc(Br)c(C)c2)c1N | 4%[59 µM] | -8% | 28% | / | / | -1%
SMILES | G9a block | JMJD2A Tudor | HP1b binding inh | Six1-Eya2 blk | CtBP-E1A blk | BAZ2B inh
Cc1nc(C(=O)N(C)C)nn1-c1ccc(Cl)cc1Cl | -36% | -13% | 3% | 2 | -3 | 8%
CN(C)c1ncc2ncc(=O)n(Cc3ccc(F)cc3)c2n1 | -3%[12.7 µM] | / | / | / | / | /
O=C(CSc1nc2ccccc2c(=O)n1Cc1ccco1)N1CCN(c2ccccc2)CC1 | 14µM* | -4% | ? | -14 | -16 | ?
COc1ccc(S(=O)(=O)NC(Cc2ccccc2)C(=O)O)cc1 (stereo not drawn) | 3% | -4% | 53% | 7 | / | -12%
Cc1c(NS(=O)(=O)c2ccc(Br)cc2)c(=O)n(-c2ccccc2)n1C | 13% | -5% | 40% | -1 | / | -2%
Cc1[nH]c2ccccc2c1Cc1n[nH]c(=S)n1C | 2µM* | 6.3µM* | -43% | 0 | -12 | 2%
O=C1N=C(N2CCOCC2)S/C1=C/c1ccc(-c2ccc(F)cc2)o1 | / | -11% | 37% | -8 | 0 | -23%
COc1ccccc1N=Cc1c(C)[nH]n(-c2ccc(C)cc2C)c1=O | 50µM* | ? | ? | -22 | 2 | -32%
COc1ccc(N2CCN(CC(O)COC(c3ccccc3)c3ccccc3)CC2)cc1 (stereo not drawn) | 40µM* | 45µM* | ? | ? | ? | 45µM*
COC(=O)c1[nH]c(C)c(/C(O)=C2\C(=O)C(=O)N(CCN3CCOCC3)C2c2cccnc2)c1C (stereo not drawn) | ? | 22µM* | 12% | -15 | -9 | -4%
Cc1cc(C)n(C(C)CC(=O)Nc2ccc(C)c(F)c2)n1 (stereo not drawn) | 9%[59 µM] | -27% | -14% | / | / | ?
CCc1ccc2[nH]c(=O)c(C(c3nnnn3CCOC)N3CCN(c4ccccc4)CC3)cc2c1 (stereo not drawn) | 28µM* | ? | -3% | 6 | -3 | -39%
COc1ccc(C(=O)N/C(=C\c2ccc(SC)cc2)C(=O)NCCCn2ccnc2)cc1OC | / | -20% | 23% | -8 | 2 | /
Nc1nc(SCC(=O)N2CCN(c3ccccc3)CC2)n[nH]1 | 40µM* | -1% | 39% | -1 | -1 | -18%
CCC(=O)Nc1nnc(SCc2ccc(F)cc2)s1 | 8.9µM* | 3% | 46% | -2 | 2 | 1%
O=C(COc1ccc([N+](=O)[O-])cc1)N1CCC(c2nc3ccccc3s2)CC1 | ? | -25% | 7% | / | / | -30%
CO/N=C\Cc1oc(=O)c(NC(=O)c2ccccc2)cc1C(=O)OC | 32µM* | -10%[11.4 µM] | -5% | -10 | -2 | -6%
Oc1ccc(/C(Cc2ccc3ccccc3n2)=N\Nc2ccccc2)c(O)c1 | 7.9µM* | 50µM* | 71µM* | -16 | -13 | ?
Cc1ccc(NC(=O)c2sc3ncn(Cc4cccc(F)c4)c(=O)c3c2C)c(Br)c1 | -3%[59 µM] | -3% | 32% | / | / | 77%
COc1ccc(C(=O)NCCS(=O)(=O)NCc2ccc3c(c2)OCO3)cc1 | 8%[0.501 µM] | -10% | 9% | -10 | 0 | 11%
COC(=O)C1=CO[C@@H](C)[C@H]2CN3CCc4c([nH]c5ccccc45)[C@@H]3C[C@H]12 | -42%[59 µM] | -29% | 5% | -11 | -9 | ?
